Pf apPOL inh – Pf-apPOL DNA polymerase inhibition; Recombinant Pf-apPOL, molecular beacon fluorescence, 1.5 h; inhibition, % at 10 µM; 210,000 compounds, 0.25% hits; AID 1794808
mHTT CaM bind – mHTT-calmodulin interaction abrogation; P42858; inhibition, % at 15 µM; AlphaScreen His-mHTT/GST-CaM binding, luminescence; AID 1671202; 190,000 compounds, 3.6% hits;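 further: 0% = both proteins with DMSO and 100% = one protein alone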
An asterisk follows results filed as active; x = no result given. Shown are actives, neighbours in structure and some others; about 3.5% of the full set was active somewhere. No stated cut-off is given here; in the data, active means inhibition above about 50%; inactive means the rest.

SMILES | Pf apPOL inh | mHTT CaM bind
N#CCc1ccc(NC(=O)Nc2ccc(OC(F)(F)F)cc2)cc1 | 2.1 | x
CC(Oc1cc2oc(=O)cc(-c3ccccc3)c2cc1Cl)C(=O)O (stereo not drawn) | -1.1 | 100.0*
COc1cc([N+](=O)[O-])cc2c1NC(C(C)C)C1CC=CC21 (stereo not drawn) | -3.6 | 15.5
COc1ccc(N2COc3ccc(Cl)cc3C2)cc1 | 1.5 | 73.0*
CCOc1ccc(Br)cc1/C=C1/C(=O)N(c2ccc(S(N)(=O)=O)cc2)N=C1C | 5.6 | 26.0
COc1ccc(C(O)=C2C(=O)C(=O)N(c3nnc(C)s3)C2c2ccc(Cl)c(Cl)c2)cc1 (stereo not drawn) | 1.2 | 99.5*
CN(CCc1ccccc1)c1cc2c(c3c1ccn3C)C1CCC2C1 (stereo not drawn) | -3.9 | 74.7*
O=C1c2cccc([N+](=O)[O-])c2C(=O)N1CCOc1ccc(Cl)cc1 | -5.1 | 17.4
CC(C)N1CCN(C(=O)c2cc3cn(C(C)C)cc3s2)CC1 | -5.3 | 22.4
CC(C)N1C/C(=C\c2ccccc2F)C(=O)/C(=C/c2ccccc2F)C1 | -2.1 | 43.0
Cc1c(N=Cc2ccccc2Cl)c(=O)n(-c2ccccc2)n1C | -1.5 | 3.0
Cc1scc2nc(C(=O)N3CCN(C)CC3)nc(N3CCC(C)CC3)c12 | -1.1 | 28.9
Cc1ccc2oc(-c3cc(NC(=O)c4ccccc4C)ccc3O)nc2c1 | -1.5 | 2.4
COCCN=C1Nc2ccccc2NC12CCCN(C(=O)c1ccc(C)nc1)C2 (stereo not drawn) | -5.1 | 2.5
Cc1[nH]nc(-c2ccc(O)c(O)c2O)c1Oc1ccccc1 | -6.3 | 97.3*
COc1ccccc1C1CC(c2c(-c3ccccc3)c3cc(Br)ccc3[nH]c2=O)=NO1 (stereo not drawn) | 4.5 | 15.0
CC(=O)NC(Nc1sc2c(c1C(N)=O)CCCC2)C(Cl)(Cl)Cl (stereo not drawn) | -2.8 | 6.0
Cc1nn(C(C)(C)C)c(C)c1C=NO | 3.3 | x
O=C(NC1CCCC1)C1CC(=O)N(CCc2c[nH]c3ccc(Cl)cc23)C1 (stereo not drawn) | 1.4 | 65.0*
COC(=O)Oc1ccc2c(=O)c(Oc3ccccc3Cl)coc2c1 | 1.7 | 69.0*
O=[N+]([O-])c1ccc(-c2csc(Nc3cc(Cl)cc(Cl)c3)n2)cc1 | -0.4 | 2.4
CCCCSc1nnc2c(n1)OC(/C=C/c1ccco1)Nc1ccccc1-2 (stereo not drawn) | 15.5 | 32.0
Cc1ccc(C2CC(c3ccccc3)n3nnnc3N2)cc1 (stereo not drawn) | 1.5 | 9.0
Cc1cc(C(=O)Nc2ccc3c(c2)CN(C(=O)C(C)C)CC3)c(C)o1 | -5.7 | -5.5
O=C1CN=C2c3ccccc3N=C(SCc3ccc(F)cc3)N12 | -1.7 | 7.0
SMILES | Pf apPOL inh | mHTT CaM bind
CCCN1CCN(c2ncc3c(n2)CCN(Cc2cccc(C)c2)C3)CC1 | -6.8 | 13.3
O=C(NCCNc1ccc(Nc2ccccn2)nn1)Nc1ccc(F)c(Cl)c1 | -5.1 | 100.2*
O=C(Cc1cccs1)N1CCC(COc2ccc(C(=O)N3CCCCC3)cc2)CC1 | -5.3 | -6.4
Cc1cccc(COC[C@H](Cc2ccccc2)N2CCN(C(=O)c3ccc(Cl)c(Cl)c3)CCC2=O)c1 | 0.2 | 100.0*
CCCn1cc2c3c(cccc31)CN(C(=O)CC(C)(C)C)CC2 | -3.1 | 17.0
Cc1ccnc(NC(c2ccc3c(c2)OCO3)c2ccc3cccnc3c2O)c1 (stereo not drawn) | 1.2 | 99.0*
O=C(c1ccc(F)cc1)N1CCC(CCNS(=O)(=O)c2cc(F)ccc2F)CC1 | -1.3 | 44.4
CCCCCCCC(=O)NN1C(=O)C(=Cc2ccc(O)c(OC)c2)SC1=S | -65.9 | 88.1*
c1ccc(C2=NN3C(C2)c2ccccc2OC3c2cccnc2)cc1 (stereo not drawn) | -3.0 | 39.0
O=C(O)c1c(F)ccc(S(=O)(=O)NCCc2ccccc2)c1F | -15.6 | 0.0
Cc1cccc(N2CCN(C(=O)C3CCCN(c4cc(=O)n(C)c(=O)n4C)C3)CC2)c1C (stereo not drawn) | -2.8 | 51.1*
Cc1ccc(C(NC(=O)CC(C)C)c2ccc3cccnc3c2O)cc1 (stereo not drawn) | -1.9 | 34.0
CCOc1ccc(-c2c(C#N)c(N)nc(SCC(=O)c3ccc(C)cc3)c2C#N)cc1 | 6.1 | -5.0
CCOC(=O)N1CCN(C(=O)NC2CC(=O)N(c3ccc(C)cc3)C2)CC1 (stereo not drawn) | -2.4 | 0.8
CC(C)(C)C(=O)NC(N)=Nc1nc2ccccc2s1 | -5.6 | -3.3
CCCC(CCC)C(=O)Oc1cc(C)[nH]c(=O)c1[N+](=O)[O-] | -9.5 | 87.3*
COc1cc(C)nc2ccc(NC(=O)Cc3ccccc3)cc12 | -0.1 | 9.3
COc1ccc2oc(=Nc3ccc(C(=O)O)cc3)c(C(N)=O)cc2c1 | -0.5 | 1.0
COc1cc(CN2CCc3nc(Nc4ccc5c(c4)OCO5)ncc3C2)ccc1OC(C)C | -0.3 | 82.1*
CC1=NN(c2nn[nH]n2)C(=O)/C1=C\c1cccs1 | x | 100.2*
O=C(Nc1ccc(O)c(-c2nc3ccccc3s2)c1)c1cc2ccccc2o1 | -9.1 | -2.8

Source: PubChem (University of Kansas High Throughput Screening Laboratory)
